Source: PubChem BioAssay AID624141 (Broad Institute, 2012)
The campaign covered roughly 17,000 compounds. About 260 (1.5%) were called active.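 Rule for the calls: active = spot fluorescence over background with P-value below 7% in all four replicate spots, showing protein binding; inactive = the rest.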 The entries come from a sample that favours actives as a whole.

molecular target: Myc proto-oncogene protein (Homo sapiens) (UniProt P01106); experiment: binders of human c-Myc, primary screen, biochemical, small molecule microarray, anti-His fluorescence (AID 624141); conditions: His-c-Myc binding
Sequence (P01106 whole entry, looked up): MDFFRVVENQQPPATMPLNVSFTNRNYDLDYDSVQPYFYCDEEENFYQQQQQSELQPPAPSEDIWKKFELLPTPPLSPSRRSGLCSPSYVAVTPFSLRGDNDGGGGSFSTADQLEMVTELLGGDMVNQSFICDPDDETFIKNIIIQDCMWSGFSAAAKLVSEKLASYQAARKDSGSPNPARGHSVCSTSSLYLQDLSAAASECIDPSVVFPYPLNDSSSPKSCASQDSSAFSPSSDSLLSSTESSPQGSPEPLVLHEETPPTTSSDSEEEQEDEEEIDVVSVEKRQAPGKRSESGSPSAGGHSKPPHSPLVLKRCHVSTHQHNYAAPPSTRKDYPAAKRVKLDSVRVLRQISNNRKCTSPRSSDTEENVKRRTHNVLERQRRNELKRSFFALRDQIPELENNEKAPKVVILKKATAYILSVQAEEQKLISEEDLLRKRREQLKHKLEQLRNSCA

outcome, inactive:
CC(C)NC(=O)N(C)C[C@H]1Oc2ccc(NC(=O)CCC(F)(F)F)cc2CC(=O)N([C@@H](C)CO)C[C@@H]1C
C[C@H]1CN([C@@H](C)CO)C(=O)c2cccc(NC(=O)c3cnccn3)c2O[C@H]1CN(C)S(=O)(=O)c1cn(C)cn1
OC[C@@]1(O)CO[C@H](OC[C@H]2O[C@@H](OC(CCCCc3ccc(O)cc3)CCc3ccc(O)cc3)[C@H](O[C@H]3OC[C@](O)(CO)[C@H]3O)[C@@H](O)[C@@H]2O)[C@@H]1O (some centres not stated)
C[C@@H]1CCCCO[C@@H](CN(C)C(=O)c2ccccc2)[C@@H](C)CN([C@@H](C)CO)C(=O)c2cc(NS(=O)(=O)c3ccccc3)ccc2O1
C[C@@H]1CN([C@H](C)CO)C(=O)c2cccc(NC(=O)Nc3ccc4c(c3)OCO4)c2O[C@H]1CN(C)S(=O)(=O)c1ccccc1
C[C@H](CO)N1C[C@H](C)[C@@H](CN(C)S(=O)(=O)c2ccc(Oc3ccccc3)cc2)OCc2cn(nn2)CCCC1=O
NC(=O)C1=C[C@H](c2csc3ccccc23)C[C@H](OCc2ccc(CO)cc2)O1
COc1ccc(S(=O)(=O)N(C)C[C@@H]2Oc3ccc(NC(=O)Nc4cccc5ccccc45)cc3C(=O)N([C@H](C)CO)C[C@H]2C)cc1
C[C@@H]1CN([C@H](C)CO)C(=O)c2cc(N(C)C)ccc2O[C@@H]1CN(C)S(=O)(=O)c1cn(C)cn1
C[C@H]1CN([C@@H](C)CO)C(=O)c2cccc(NC(=O)c3cnccn3)c2O[C@H]1CN(C)C(=O)Nc1ccccc1
COC(=O)C(CC#Cc1ccc2c(c1)[C@]1(C(=O)N2)[C@H](c2ccccc2OCCO)N2[C@H](c3ccccc3)[C@H](c3ccccc3)OC(=O)[C@H]2[C@@H]1C(N)=O)C(=O)OC
C[C@@H]1CN([C@@H](C)CO)C(=O)c2cc(NC(=O)CCCN(C)C)ccc2O[C@@H](C)CCCCO[C@H]1CN(C)Cc1ccc2c(c1)OCO2
CC(C)NC(=O)Nc1ccc2c(c1)C(=O)N([C@@H](C)CO)C[C@H](C)[C@H](CN(C)C(=O)c1ccccc1)OCCCC[C@@H](C)O2
C[C@H]1CN([C@@H](C)CO)C(=O)Cc2cc(NC(=O)Nc3ccccc3)ccc2O[C@H]1CN(C)Cc1ccncc1
C[C@@H]1CN([C@@H](C)CO)C(=O)Cc2cc(NC(=O)CCN3CCOCC3)ccc2O[C@H]1CN(C)S(=O)(=O)c1ccccc1
COc1ccccc1N(CC(=O)N1CCCCC1)S(C)(=O)=O
COc1ccc(S(=O)(=O)N(C)C[C@@H]2Oc3ccc(NC(=O)CCC(F)(F)F)cc3C(=O)N([C@@H](C)CO)C[C@H]2C)cc1
CNC[C@H]1OCCCC[C@@H](C)Oc2ccc(NC(=O)c3ccccc3)cc2C(=O)N([C@@H](C)CO)C[C@H]1C
Cc1noc(C)c1S(=O)(=O)Nc1cccc2c1O[C@@H](CN(C)S(=O)(=O)c1cn(C)cn1)[C@@H](C)CN([C@H](C)CO)C2=O
C[C@H]1CCCCO[C@H](CN(C)C(=O)CCC(F)(F)F)[C@@H](C)CN([C@@H](C)CO)C(=O)c2cc(NC(=O)Nc3ccc4c(c3)OCO4)ccc2O1
COc1cc(O)c2c(=O)c(O[C@@H]3O[C@@H](CO)[C@H](O)[C@H]3O[C@@H]3O[C@@H](C)[C@H](O)[C@@H](O)[C@H]3O)c(-c3ccc(O)cc3)oc2c1
O=C1O[C@@H](c2ccccc2)[C@@H](c2ccccc2)N2[C@@H](c3ccccc3OCCO)[C@]3(C(=O)Nc4ccc(C#CC5(O)CCCCCC5)cc43)[C@@H](C(=O)N3CCCCCCC3)[C@H]12
OC1(c2ccc3c(c2)OCO3)OCC2C(c3ccc4c(c3)OCO4)OCC21O (configuration not stated)
C[C@H](CO)N1C[C@H](C)[C@@H](CN(C)S(=O)(=O)c2cccs2)Oc2ccc(NC(=O)Nc3cccc4ccccc34)cc2CC1=O
CN(C)c1ccc(NC(=O)CSc2nc3c(c(C(F)(F)F)c2C#N)CCCCCC3)cc1
O=C(Nc1cccc(CCc2ccccn2)c1)c1ccc(Cl)cc1
Cc1noc(C)c1S(=O)(=O)Nc1ccc2c(c1)C(=O)N([C@@H](C)CO)C[C@H](C)[C@@H](CN(C)C)OCCCC[C@@H](C)O2
C[C@@H]1CN([C@@H](C)CO)C(=O)c2cccc(NC(=O)c3ccc(-c4nccs4)cc3)c2O[C@H]1CN(C)C(=O)Nc1ccccc1
CC(=O)Nc1sccc1C(=O)NCc1ccco1
Cc1ccc(OCC(=O)Nc2cc(-c3nc4cc(C)c(C)cc4o3)ccc2C)cc1
C[C@@H]1CN([C@@H](C)CO)C(=O)c2cc(NC(=O)C3CCCCC3)ccc2O[C@@H]1CN(C)S(=O)(=O)c1ccc(F)cc1
COc1ccc(C#Cc2ccc3c(c2)[C@]2(C(=O)N3)[C@H](C(=O)N3CCc4cc(OC)c(OC)cc4C3)[C@H]3C(=O)O[C@H](c4ccccc4)[C@H](c4ccccc4)N3[C@@H]2c2ccc(O)cc2)cc1
Cc1cc(C(=O)c2ccccc2)ccc1OC(=O)COc1ccccc1[N+](=O)[O-]
C[C@@H]1CN([C@@H](C)CO)C(=O)c2cc(NS(C)(=O)=O)ccc2O[C@@H](C)CCCCO[C@@H]1CN(C)C(=O)c1ccccc1
COc1ccccc1NC(=O)CNC(=O)c1ccc(C)cc1
C[C@H]1CN([C@@H](C)CO)C(=O)c2cccc(NC(=O)Nc3ccccc3)c2O[C@@H]1CN(C)S(=O)(=O)c1ccc(F)cc1
COc1ccc(S(=O)(=O)N(C)C[C@H]2Oc3c(NS(=O)(=O)c4cccs4)cccc3C(=O)N([C@H](C)CO)C[C@@H]2C)cc1
C/C=C1/[C@H](O[C@@H]2O[C@H](CO)[C@@H](O)[C@H](O)[C@H]2O)OC=C2C(=O)O[C@@H]3C[C@@H](C(C)CO)[C@H](COC(=O)C[C@H]21)[C@H]3C (some centres not stated)
COc1cc(CN2CCN(CCO)CC2)c([N+](=O)[O-])cc1OC
CC(C)NC(=O)N(C)C[C@@H]1OCCCC[C@@H](C)Oc2ccc(NC(=O)Nc3ccccc3)cc2C(=O)N([C@H](C)CO)C[C@@H]1C
CCO[C@H]1OC(C(=O)O)=C[C@@H](C2CCCCC2)[C@@H]1CCCO
O=C(COc1ccc(C(=O)Nc2ccccc2Cl)cc1)Nc1ccc(Oc2ccccc2)cc1
Cc1cc2nc(-c3ccc(NC(=O)COc4ccccc4[N+](=O)[O-])cc3)oc2cc1C
C[C@H]1CN([C@@H](C)CO)C(=O)c2cc(N(C)C)ccc2O[C@@H]1CN(C)C(=O)Nc1ccc2c(c1)OCO2
COc1ccc(NC(=O)N(C)C[C@@H]2OCCCC[C@H](C)Oc3ccc(NC(=O)c4ccccc4)cc3C(=O)N([C@H](C)CO)C[C@H]2C)cc1
C[C@H](CO)N1C[C@H](C)[C@H](CN(C)C(=O)Nc2ccc(C(F)(F)F)cc2)Oc2ccc(NS(=O)(=O)c3ccccc3)cc2CC1=O
C[C@H](CO)N1C[C@H](C)[C@H](CN(C)C)Oc2ccc(NC(=O)Nc3ccc(F)cc3)cc2CC1=O
